According to the supplement of paper PMC3724861:
Only a selection was taken, and hits are over-represented in it overall. How many sequences the whole screen found active is unknown.

Test system: T1, Caupolican (Caup) homeodomain DNA-binding domain
T1 sequence: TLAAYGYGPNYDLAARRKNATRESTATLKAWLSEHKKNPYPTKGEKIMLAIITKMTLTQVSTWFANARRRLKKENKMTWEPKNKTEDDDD
Assay: PBM E-score (8-mer, recovered from the published 9-mer minima) (E-score (dimensionless, -0.5 to 0.5)); Drosophila protein; higher = stronger relative binding preference, active = 0.31 or more
Experimental: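 Protein binding microarray (PBM): in vitro transcribed/translated Caupolican (Caup) homeodomain DNA-binding domain (residues 214-303) applied at 100 nM to a universal 8-mer PBM array (Agilent AMADID 015681). The 8-mer enrichment score (E-score, range -0.5 to 0.5) was computed, and each 9-mer score is the minimum E-score of its two constituent 8-mers. The E-score is the same for a 9-mer and its reverse complement; 0.31 is the stated binding threshold.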

PBM E-score, inactive:
CAAACACC 0.126
GAAGAACA 0.3
GATGTCTA 0.23
GCATGCGC -0.104
GTGTCGTA 0.252
AGTACGGA -0.0156
TCTGTAAA 0.0832
GAAAATCA 0.141
CGAATCTC 0.0162
CGGTGTGA 0.0901
AACAACCC 0.247
AACTGTAA 0.197
ACCATGGT 0.127
AATGTACT 0.269
CCTGTCAA 0.172
CGCTGAAG -0.19
ACTTGACC -0.0545
CACTACAA 0.266
AACGACAG 0.164
AATGTATG 0.243
GATATGAC 0.0792
ACGTACAG 0.103
ATTGCGGC -0.0444
AGACGGAC -0.0361
GAGATAGC -0.0575
ATAGACAG 0.16
GGCCAGTA -0.128
AACTATCT 0.0956
ATACAGGA 0.13
AGCATGAG 0.104
CACGACCA 0.098
ATGTCGCC 0.208
CTGTACCA 0.186
CAATTGTA 0.193
AAGTTATA 0.163
CTTCCAGC -0.248
AGATCGCC -0.108
ACACTCTA 0.0891
CGAGAAGC -0.0725
ACAGTACG 0.0926
AAATGCAA 0.0939
GTATGTGA 0.193
CGACCGGC -0.141
CGTTTTAC 0.0444
CATACATC 0.251
CTACAAGC 0.29
CACAAACC -0.0236
AACTTGTG 0.147
GTAACAAA 0.217
CTCACATA 0.149
AACACACG 0.248
ATCCAGAC -0.00977
CTACAAAA 0.123
CTCACGAA 0.0184
CACCTACA 0.17
TAGCAAGA 0.142
TAACAAGA 0.298
GCTTACAC 0.169
AGTACAGA 0.138
GGCTTGAA -0.103
GAAAAAGA -0.0311
GGGGTACA 0.0877
AAGTGGAC -0.00011
GAGCCTCA -0.214
AGCTGAGG -0.169
CACACGAC 0.0592
ATCGTACG 0.133
CATTTCAG 0.00691
ATGCCGGC -0.134
CGGGCTTC -0.289
CCTTGTGC 0.0734
CTCGCACA -0.0236
CTTGGTCA -0.0643
ACACATGG 0.167
AAGACTAT 0.0648
AAAAGTAT 0.121
CCGCAGAA -0.0611
CCCCTTCG -0.25
ATTAGCGG -0.0813
CTGGGCTC -0.186
GTGTATGA 0.249
AATTAACT 0.117
TGCGCTAA 0.0295
TCATTTAA 0.167
ATGTACTC 0.303
CGAGGTCA -0.0898
AGGGCAGC -0.267
GTCATGGA -0.0262
AGCTTCCC -0.188
GTTAGGAA 0.0363
TGAACACA 0.309
ACTCCTTG 0.0436
GACTTACC -0.0473
ATGTCAGG 0.209
ATTATACA 0.254
ACGACATA 0.299
CCGGGTGC -0.287
GTCGATAA 0.0563
AAGGATGT 0.185
AGCGAGAC -0.0966
ATCTCCCC -0.153
ACCAGGGC -0.112
AGGATGAA -0.102
ACCCCATC -0.158
ATCAACAA 0.289
AATACACC 0.292
AATGTCTA 0.242
TCCTCTCA -0.0753
AACAACCT 0.243
TCTACACA 0.157
CCCGTGAA -0.0554
AATCATGG 0.0994
AAAAACAT 0.296
AAACAATG 0.256
GCCCGTAC -0.0447
GAATTATA 0.109
AGGTTAAT 0.0346
GCATGAAA 0.111
ACACGAGG 0.111
GAACACGC 0.254
CCTGTATA 0.142
CTGGTAAC 0.115
AAGCCGGG -0.179
AGTTCAAC 0.0449
ACAATTCG 0.163
ATATGTGA 0.25
CGACCGCA -0.144
TCACATAA 0.182
ATAAGTAT 0.0762
ACAAATCC 0.179
AGACATAA 0.217
CGCGGGTC -0.163
ACCCATCC -0.0713
CTTGTCCA 0.287
CATAGGTA 0.0694
GTATACTA 0.16
ATAGCCTC -0.0831
TATTACGA 0.162
AAATACAG 0.132
CATGAAGA 0.0832
CGCATGCC -0.0847
ATGATGGA 0.0619
TCCACACA 0.0566
GCATGGTA 0.166
GACAAAGA 0.13
AACGACAA 0.241
GTAGTATA 0.219
GCGTGTCC 0.223
CAACTTGA 0.0844
CAACACAA 0.241
AATATACT 0.155
AGACTGTG 0.0481
ATGTTGTG 0.282
CACCCACG -0.151
CGCGATCC -0.0878
AATATTGC 0.153
CAGATGTA 0.247
CAAGTATC 0.148
TCATATAA 0.184
AATAACAG 0.241
CTAATAAG 0.0971
GTTCCCAA -0.045
AAAATACT 0.04
CTAACGGA -0.0298
AGCGTCCA -0.0936
AAACAACT 0.246
GACACGTC 0.225
AAGTCAGG -0.109
TACCTTGA 0.0541
CATTTACA 0.239
ACCACATG 0.212
GAACAACA 0.292
AAGCCTAC -0.0275
AGCGAGCG -0.0955
GTCAATCA 0.0914
GCTGTACC 0.0813
TCTTGCAA 0.0461
AATGAACC -0.0632
CAGACTGC -0.0434
CAATGTTA 0.269
CCGGAAAG -0.15
GAACAGTA 0.173
ATGTTGCC 0.121
AAATGTAG 0.0799

PBM E-score, active:
ATGTCATA 0.4
AAACGTGT 0.31
GCATGTCC 0.31
AACACATA 0.323
TGTTGTAA 0.377
GACAACAC 0.352
ATACAAGA 0.322
ACTACACG ≥ 0.357
GTACATTA 0.322
TGTACCAA 0.312
GACACGTA 0.348
AGCATGTA ≥ 0.413
ACTTGTAC 0.407
TCATGTCA 0.391
CCATGTAA 0.404
ATGTCGAC 0.326
CGATGTCA 0.311
ACTACATA 0.35
ATATTACA 0.35
AATATACA 0.322
TCGTGTCA 0.328
ACAAGTAC 0.35
ACGACATG ≥ 0.416
AGGTACAT 0.389
AGGTACAA 0.345
ATACAAGC 0.316
ACATGCCA 0.336
ATATGTTG 0.324
GAGGTACA 0.326
AACATGTA ≥ 0.48
TGTATACA ≥ 0.356
CCGTGTTA 0.321
TATTAACA 0.312
AACTACAT 0.408
ATGTAAAC 0.36
TATGTTCA 0.324
GCATGTAA 0.409
ACAAACAA 0.317
AACTACAC 0.355
GTAAACAA 0.321
CGAACATA 0.343
AACATGCT 0.376
CGTGTACC 0.35
CATACACG 0.325
